Among the data in ChEMBL document CHEMBL2218924, “A broad activity screen in support of a chemogenomic map for kinase signalling research and drug discovery” (Biochem J, 2013) are residual activity values, retold here.

Assay [1] addresses Tyrosine-protein kinase SYK (Homo sapiens) (UniProt P43405). The settings on record: at 10 µM.
Assay [2] concerns the target T1, Serine/threonine-protein kinase TAO1 (Homo sapiens) (UniProt Q7L7X3).
T1 sequence (whole entry): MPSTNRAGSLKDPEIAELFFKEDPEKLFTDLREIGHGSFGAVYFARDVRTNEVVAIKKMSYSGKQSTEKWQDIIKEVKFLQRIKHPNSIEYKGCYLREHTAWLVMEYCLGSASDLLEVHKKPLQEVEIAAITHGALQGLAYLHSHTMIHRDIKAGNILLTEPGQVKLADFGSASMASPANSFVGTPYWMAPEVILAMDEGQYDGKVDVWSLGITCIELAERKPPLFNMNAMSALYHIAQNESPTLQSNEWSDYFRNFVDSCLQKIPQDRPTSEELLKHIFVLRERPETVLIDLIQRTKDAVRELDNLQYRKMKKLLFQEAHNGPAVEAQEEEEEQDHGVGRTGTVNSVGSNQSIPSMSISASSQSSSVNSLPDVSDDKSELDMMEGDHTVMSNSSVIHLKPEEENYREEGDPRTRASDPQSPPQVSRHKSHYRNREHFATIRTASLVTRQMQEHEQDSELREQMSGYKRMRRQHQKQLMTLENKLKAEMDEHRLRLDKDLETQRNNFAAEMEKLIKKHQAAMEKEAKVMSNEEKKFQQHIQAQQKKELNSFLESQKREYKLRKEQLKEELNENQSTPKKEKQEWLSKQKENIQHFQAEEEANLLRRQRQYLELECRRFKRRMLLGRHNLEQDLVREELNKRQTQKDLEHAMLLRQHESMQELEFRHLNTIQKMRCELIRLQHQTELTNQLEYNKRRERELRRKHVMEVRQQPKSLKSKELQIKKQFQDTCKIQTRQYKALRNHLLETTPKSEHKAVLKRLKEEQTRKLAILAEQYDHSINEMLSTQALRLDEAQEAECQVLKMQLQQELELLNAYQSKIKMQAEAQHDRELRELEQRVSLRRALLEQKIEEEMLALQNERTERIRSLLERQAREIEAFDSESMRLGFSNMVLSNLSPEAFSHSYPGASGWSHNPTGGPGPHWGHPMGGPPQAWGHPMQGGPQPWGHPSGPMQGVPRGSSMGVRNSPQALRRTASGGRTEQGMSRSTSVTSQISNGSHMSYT
The settings on record: at 1 µM.

Assay [3] addresses T2, Serine/threonine-protein kinase TAO2 (Homo sapiens) (UniProt Q9UL54).
T2 sequence (whole entry): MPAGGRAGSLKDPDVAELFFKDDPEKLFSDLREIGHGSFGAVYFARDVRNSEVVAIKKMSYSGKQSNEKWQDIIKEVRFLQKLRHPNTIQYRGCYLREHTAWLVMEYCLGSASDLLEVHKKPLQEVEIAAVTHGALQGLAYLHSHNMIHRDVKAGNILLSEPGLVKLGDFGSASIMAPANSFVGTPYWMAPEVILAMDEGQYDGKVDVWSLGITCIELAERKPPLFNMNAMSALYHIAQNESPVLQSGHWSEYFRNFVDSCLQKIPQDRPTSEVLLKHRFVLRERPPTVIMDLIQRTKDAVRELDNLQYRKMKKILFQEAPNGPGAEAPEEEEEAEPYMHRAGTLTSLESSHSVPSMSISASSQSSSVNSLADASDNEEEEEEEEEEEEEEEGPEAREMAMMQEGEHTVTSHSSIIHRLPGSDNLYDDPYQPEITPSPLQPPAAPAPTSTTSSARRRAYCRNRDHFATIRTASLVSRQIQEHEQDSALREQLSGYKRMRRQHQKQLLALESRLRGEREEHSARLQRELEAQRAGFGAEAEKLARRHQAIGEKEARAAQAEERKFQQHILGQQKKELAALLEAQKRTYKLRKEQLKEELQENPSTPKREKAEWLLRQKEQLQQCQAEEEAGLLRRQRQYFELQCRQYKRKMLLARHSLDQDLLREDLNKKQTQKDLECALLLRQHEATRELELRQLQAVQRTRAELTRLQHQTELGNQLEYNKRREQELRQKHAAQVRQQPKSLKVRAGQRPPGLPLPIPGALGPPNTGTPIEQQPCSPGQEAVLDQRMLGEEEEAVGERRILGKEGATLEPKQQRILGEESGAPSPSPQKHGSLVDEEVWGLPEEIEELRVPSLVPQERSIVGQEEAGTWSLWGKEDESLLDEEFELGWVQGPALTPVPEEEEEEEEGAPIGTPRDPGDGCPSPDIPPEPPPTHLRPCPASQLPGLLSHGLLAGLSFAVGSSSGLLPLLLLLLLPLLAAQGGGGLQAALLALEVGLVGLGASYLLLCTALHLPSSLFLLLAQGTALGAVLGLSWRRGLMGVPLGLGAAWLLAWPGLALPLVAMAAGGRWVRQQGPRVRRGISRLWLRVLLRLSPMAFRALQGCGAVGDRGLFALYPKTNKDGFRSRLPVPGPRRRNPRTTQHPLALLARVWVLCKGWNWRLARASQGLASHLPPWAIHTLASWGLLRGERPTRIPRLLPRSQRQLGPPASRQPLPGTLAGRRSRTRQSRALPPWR
The settings on record: at 1 µM.

Assay [4] addresses T2, Serine/threonine-protein kinase TAO2 (Homo sapiens). The settings on record: at 10 µM.
The target of assay [5] is T3, Serine/threonine-protein kinase TAO3 (Homo sapiens) (UniProt Q9H2K8).
T3 sequence (whole entry): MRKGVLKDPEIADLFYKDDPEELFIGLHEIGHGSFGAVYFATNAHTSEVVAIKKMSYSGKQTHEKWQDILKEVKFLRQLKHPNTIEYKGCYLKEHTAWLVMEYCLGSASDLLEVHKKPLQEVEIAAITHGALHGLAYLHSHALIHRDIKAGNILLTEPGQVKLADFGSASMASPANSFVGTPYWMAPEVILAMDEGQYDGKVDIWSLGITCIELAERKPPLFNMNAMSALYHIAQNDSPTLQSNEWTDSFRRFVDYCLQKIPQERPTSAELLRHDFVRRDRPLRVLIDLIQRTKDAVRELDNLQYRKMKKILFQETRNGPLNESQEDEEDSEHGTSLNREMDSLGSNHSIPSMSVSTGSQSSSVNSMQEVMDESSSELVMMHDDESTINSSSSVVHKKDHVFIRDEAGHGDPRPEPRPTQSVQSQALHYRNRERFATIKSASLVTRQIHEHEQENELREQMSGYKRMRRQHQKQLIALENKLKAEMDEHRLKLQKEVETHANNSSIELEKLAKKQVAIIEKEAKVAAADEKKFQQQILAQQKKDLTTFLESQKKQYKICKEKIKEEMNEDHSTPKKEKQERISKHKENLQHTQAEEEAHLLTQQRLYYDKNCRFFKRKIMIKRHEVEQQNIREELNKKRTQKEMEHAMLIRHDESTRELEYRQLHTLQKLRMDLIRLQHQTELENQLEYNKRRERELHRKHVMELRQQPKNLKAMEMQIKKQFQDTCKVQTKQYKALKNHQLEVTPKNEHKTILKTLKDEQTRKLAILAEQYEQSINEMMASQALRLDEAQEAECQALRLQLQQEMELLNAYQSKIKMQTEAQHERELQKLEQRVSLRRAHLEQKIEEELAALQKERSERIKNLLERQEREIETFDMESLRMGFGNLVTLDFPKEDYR
The settings on record: at 1 µM.

The target of assay [6] is T4, Serine/threonine-protein kinase TBK1 (Homo sapiens) (UniProt Q9UHD2).
T4 sequence (whole entry): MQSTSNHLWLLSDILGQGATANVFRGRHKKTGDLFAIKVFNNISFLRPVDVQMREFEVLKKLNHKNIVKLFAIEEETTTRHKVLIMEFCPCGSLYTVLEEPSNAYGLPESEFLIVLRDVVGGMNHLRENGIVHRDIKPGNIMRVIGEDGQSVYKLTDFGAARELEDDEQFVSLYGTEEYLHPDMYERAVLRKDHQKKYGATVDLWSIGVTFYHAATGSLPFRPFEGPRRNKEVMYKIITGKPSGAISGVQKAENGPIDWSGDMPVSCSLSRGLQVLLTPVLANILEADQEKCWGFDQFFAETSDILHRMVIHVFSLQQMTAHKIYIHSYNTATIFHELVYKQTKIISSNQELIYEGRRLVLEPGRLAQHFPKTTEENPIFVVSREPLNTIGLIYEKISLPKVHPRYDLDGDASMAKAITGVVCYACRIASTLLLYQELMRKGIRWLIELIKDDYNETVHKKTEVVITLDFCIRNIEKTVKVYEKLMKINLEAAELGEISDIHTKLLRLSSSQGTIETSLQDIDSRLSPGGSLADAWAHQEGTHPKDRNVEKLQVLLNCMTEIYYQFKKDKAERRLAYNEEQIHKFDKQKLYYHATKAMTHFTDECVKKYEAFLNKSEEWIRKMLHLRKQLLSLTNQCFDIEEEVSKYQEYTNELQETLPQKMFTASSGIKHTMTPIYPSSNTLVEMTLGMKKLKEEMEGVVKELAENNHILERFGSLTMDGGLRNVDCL
The settings on record: at 1 µM.

Assay [7] has as its target T4, Serine/threonine-protein kinase TBK1 (Homo sapiens). The settings on record: at 10 µM.
Assay [8] addresses T5, TGF-beta receptor type-1 (Homo sapiens) (UniProt P36897).
T5 sequence (whole entry): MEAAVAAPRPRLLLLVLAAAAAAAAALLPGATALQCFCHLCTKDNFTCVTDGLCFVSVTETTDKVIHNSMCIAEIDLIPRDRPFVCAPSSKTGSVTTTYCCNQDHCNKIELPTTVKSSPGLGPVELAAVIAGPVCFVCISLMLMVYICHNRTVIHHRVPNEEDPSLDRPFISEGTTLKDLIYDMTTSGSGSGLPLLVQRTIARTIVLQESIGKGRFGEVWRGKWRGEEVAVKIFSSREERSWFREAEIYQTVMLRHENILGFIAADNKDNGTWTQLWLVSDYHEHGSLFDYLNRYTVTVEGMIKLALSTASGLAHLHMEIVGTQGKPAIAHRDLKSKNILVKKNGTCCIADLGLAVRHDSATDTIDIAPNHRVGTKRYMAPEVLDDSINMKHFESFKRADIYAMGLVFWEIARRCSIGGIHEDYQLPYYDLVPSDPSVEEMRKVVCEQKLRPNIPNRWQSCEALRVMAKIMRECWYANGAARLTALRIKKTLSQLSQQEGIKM
The settings on record: at 1 µM.

In assay [9] the target is T5, TGF-beta receptor type-1 (Homo sapiens). The settings on record: at 10 µM.
Assay [10] has as its target Insulin-like growth factor 1 receptor (Homo sapiens) (UniProt P08069). The settings on record: at 1 µM.
Assay [11] shares this target. The settings on record: at 10 µM.
The target of assay [12] is T6, Inhibitor of nuclear factor kappa-B kinase subunit alpha (Homo sapiens) (UniProt O15111).
T6 sequence (whole entry): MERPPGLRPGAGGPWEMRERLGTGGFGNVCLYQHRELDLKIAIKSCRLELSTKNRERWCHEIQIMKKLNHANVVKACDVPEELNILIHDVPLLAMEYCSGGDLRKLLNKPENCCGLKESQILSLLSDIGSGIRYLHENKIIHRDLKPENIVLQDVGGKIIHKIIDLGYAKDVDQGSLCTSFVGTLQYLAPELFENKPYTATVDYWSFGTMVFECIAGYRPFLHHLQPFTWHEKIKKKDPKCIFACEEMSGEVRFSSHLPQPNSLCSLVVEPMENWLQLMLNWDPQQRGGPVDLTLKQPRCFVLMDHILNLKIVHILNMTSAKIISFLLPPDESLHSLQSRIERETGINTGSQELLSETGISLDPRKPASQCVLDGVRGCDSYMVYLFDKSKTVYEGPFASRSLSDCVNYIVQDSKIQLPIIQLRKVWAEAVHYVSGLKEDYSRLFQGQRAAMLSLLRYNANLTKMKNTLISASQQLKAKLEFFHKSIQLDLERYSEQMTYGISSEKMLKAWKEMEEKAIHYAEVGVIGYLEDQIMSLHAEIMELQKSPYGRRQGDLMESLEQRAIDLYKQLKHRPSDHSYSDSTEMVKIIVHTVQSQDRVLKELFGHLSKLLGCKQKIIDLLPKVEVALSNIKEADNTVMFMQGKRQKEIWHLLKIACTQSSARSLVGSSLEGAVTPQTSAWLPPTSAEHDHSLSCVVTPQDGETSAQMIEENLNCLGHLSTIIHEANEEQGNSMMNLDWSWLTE
The settings on record: at 1 µM.

For assay [13], the target named is T7, Inhibitor of nuclear factor kappa-B kinase subunit beta (Homo sapiens) (UniProt O14920).
T7 sequence (whole entry): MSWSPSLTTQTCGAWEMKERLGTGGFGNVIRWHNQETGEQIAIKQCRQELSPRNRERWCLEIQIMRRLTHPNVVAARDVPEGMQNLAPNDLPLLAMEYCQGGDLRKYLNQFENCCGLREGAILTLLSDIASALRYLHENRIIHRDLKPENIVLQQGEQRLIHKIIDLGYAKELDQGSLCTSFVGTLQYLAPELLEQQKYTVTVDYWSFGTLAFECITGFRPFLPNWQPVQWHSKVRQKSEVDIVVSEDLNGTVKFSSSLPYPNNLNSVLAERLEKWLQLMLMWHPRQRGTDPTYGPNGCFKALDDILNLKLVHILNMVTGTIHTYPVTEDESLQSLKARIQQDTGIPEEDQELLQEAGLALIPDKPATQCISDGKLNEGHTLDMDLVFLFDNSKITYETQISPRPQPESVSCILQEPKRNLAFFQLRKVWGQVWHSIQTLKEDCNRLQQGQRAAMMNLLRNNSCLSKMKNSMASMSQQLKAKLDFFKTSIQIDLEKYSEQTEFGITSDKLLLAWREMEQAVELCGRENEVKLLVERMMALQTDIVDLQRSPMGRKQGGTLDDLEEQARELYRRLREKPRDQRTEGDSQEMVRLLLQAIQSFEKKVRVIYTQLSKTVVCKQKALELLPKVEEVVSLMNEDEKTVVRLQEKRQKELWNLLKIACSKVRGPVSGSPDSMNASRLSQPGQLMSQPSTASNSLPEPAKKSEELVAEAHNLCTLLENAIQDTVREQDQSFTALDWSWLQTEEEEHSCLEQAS
The settings on record: at 1 µM.

The target in assay [14] is T7, Inhibitor of nuclear factor kappa-B kinase subunit beta (Homo sapiens). The settings on record: at 10 µM.
The target in assay [15] is Insulin receptor (Homo sapiens) (UniProt P06213). The settings on record: at 1 µM.

SMILES strings stand for the structures.

One may read the residual activity as the signal under treatment as a percentage of the control signal.

Insulin-like growth factor 1 receptor (Homo sapiens), sequence (P08069 31-736 limits assumed): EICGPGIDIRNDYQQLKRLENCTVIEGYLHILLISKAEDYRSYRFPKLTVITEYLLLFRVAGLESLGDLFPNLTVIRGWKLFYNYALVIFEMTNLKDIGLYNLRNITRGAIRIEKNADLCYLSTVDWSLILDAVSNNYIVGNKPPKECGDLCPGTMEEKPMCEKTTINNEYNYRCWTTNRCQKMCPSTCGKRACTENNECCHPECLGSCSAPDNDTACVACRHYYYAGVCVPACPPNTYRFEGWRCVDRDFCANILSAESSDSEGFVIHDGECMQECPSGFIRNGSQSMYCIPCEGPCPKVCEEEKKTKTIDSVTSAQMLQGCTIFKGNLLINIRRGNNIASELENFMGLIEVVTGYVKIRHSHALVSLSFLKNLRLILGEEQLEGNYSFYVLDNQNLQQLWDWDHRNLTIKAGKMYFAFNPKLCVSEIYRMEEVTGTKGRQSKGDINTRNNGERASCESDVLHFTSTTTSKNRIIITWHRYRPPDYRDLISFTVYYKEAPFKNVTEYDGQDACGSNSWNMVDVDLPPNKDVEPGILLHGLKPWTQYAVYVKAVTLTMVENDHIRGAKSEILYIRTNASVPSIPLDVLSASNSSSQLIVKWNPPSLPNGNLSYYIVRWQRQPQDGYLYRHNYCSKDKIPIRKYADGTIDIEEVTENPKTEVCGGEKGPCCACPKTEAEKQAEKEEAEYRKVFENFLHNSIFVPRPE
Insulin-like growth factor 1 receptor (Homo sapiens), sequence (P08069 741-1367 limits assumed): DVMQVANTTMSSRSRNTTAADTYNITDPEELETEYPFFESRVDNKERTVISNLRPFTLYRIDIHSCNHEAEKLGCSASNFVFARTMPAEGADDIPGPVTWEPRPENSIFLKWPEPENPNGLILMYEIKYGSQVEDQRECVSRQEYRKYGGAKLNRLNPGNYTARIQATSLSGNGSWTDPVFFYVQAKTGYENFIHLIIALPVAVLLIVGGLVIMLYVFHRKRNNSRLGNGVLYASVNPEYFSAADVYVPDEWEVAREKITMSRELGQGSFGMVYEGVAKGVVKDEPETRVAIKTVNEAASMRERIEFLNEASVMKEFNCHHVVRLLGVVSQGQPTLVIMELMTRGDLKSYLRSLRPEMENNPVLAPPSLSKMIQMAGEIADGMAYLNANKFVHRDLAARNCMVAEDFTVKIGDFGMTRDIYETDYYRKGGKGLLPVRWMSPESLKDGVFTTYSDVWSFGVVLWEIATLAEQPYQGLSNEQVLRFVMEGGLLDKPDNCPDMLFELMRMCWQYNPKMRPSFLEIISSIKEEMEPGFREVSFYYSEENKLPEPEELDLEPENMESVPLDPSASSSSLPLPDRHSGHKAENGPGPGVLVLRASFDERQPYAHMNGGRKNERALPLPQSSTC
Insulin receptor (Homo sapiens), sequence (P06213 28-758 limits assumed): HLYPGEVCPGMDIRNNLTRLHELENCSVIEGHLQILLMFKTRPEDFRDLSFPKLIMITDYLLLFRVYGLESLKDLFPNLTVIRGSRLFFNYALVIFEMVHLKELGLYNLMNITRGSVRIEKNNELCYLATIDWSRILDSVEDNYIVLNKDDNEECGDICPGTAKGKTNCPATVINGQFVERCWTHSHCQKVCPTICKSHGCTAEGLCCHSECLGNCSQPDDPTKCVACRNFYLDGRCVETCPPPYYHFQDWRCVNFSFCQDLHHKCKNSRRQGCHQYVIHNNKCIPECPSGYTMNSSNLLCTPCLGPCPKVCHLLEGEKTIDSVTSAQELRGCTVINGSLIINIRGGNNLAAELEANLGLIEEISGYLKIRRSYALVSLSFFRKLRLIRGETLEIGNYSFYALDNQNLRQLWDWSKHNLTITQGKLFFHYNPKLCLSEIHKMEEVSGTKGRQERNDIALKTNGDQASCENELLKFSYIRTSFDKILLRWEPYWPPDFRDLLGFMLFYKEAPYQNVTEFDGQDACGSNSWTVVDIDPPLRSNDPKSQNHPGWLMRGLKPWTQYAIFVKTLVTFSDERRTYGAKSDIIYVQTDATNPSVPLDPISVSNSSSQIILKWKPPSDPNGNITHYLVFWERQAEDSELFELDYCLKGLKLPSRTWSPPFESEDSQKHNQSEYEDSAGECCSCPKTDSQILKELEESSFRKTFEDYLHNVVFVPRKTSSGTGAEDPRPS
Insulin receptor (Homo sapiens), sequence (P06213 763-1382 limits assumed): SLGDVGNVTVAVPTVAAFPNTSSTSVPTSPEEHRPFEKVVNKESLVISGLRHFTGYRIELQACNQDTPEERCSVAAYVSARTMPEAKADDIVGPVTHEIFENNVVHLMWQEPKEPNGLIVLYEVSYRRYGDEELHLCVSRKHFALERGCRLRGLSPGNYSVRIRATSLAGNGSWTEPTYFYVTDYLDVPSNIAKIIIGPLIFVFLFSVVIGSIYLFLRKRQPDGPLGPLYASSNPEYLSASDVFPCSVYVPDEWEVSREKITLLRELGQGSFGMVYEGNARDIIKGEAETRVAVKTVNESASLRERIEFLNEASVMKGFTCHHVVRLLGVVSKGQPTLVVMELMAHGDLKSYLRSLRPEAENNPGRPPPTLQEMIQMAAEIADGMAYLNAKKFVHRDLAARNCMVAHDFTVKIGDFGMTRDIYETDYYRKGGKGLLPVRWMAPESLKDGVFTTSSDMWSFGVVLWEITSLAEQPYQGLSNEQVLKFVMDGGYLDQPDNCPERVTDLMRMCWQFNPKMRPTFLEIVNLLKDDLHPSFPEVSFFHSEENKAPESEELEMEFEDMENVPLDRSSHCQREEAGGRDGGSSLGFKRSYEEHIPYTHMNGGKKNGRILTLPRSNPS

As to `Nc1ncnc2[nH]nc(Nc3ccc(F)cc3)c12`, the residual activity in assay [1] worked out at 97%; in [2], 107%; in assay [3], 102%; in assay [4], 91%; in assay [5], 101%; in assay [6] it was 77%. Further, the residual activity in [7] was 58%; in [8], 107%; in assay [9], 74%; in assay [10], 109%; in assay [11], 112%; in [12] it was 105%. The residual activity in [13] turned out to be 115%; in assay [14], 108%; in assay [15], 141%.
